Compound activity from PubChem BioAssay.
Hits are enriched below; roughly 0.82% of the tested compounds scored in any of these assays.
Cathepsin G inh = cathepsin G (human) inhibition. P08311. purified enzyme, AMC-tetrapeptide fluorescence, pooled mixtures. inhibition, % at 5 µM (by protocol). 0.2% of 62,000 active. AID 581;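 active means inhibition above 20% in each of the two mixture wells holding the compound; inactive means inhibition of 20% or less in either well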
Target sequence (P08311 21-244 limits assumed): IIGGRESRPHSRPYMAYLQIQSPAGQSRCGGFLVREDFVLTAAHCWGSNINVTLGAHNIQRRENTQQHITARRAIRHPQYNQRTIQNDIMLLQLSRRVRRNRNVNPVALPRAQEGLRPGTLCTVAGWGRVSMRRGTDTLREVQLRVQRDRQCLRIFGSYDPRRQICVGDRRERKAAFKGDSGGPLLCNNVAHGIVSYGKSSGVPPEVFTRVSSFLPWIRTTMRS
WNV protease inh = inhibitors of West Nile virus NS2B-NS3 protease; z-score (concentration not given with the values); 0.18% of 65,000 active; AID 577; P06935; WNV NS2B-NS3 protease, fluorogenic substrate Ex360/Em465; hits give low values; in the data active means z-score below about -3
Target sequence (P06935 1371-1501 limits assumed): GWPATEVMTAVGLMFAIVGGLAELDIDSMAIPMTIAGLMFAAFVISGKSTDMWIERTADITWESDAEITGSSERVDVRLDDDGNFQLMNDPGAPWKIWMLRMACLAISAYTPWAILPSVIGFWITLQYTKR
Target sequence (P06935 1502-1679 limits assumed): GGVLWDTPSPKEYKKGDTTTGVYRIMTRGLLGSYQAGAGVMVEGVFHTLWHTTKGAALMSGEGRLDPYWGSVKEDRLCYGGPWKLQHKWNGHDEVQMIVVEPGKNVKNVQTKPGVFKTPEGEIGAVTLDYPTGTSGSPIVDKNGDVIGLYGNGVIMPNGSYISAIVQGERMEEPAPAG
FXIa mix inh = blocks human factor XIa in pooled compound mixtures | P03951 | purified FXIa, fluorogenic substrate | inhibition, % at 5 µM | 0.19% of 62,000 active | AID 680;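 further: each value is inhibition by a whole ten-compound pool holding the compound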
MMP-13 inhibitor = inhibitors of human MMP13 | 0.07% of 65,000 active | inhibition, % at 4 µM | AID 570 | MMP-13 fTHP FRET cleavage, Mca fluorescence | P45452;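 active means inhibition above the mean of compound-free control plate wells plus 3 SD, cut at about 14% in these data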
C1s inh = blocks human complement C1s protease activity. mean inhibition % of two 10-compound mixtures (hits give high values), % at 5 µM (by protocol). AID 538. purified C1s, fluorogenic AMC substrate, pooled mixtures. 0.16% of 62,000 active;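 active means inhibition above 20% in each of the two 10-compound mixture wells holding the compound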
FXIIa mix inh = blocks human factor XIIa in pooled compound mixtures | purified FXIIa, fluorogenic substrate | inhibition, % at 5 µM | 0.2% of 62,000 active
A number is an active result; . = inactive; / = no result given. Unless noted, no stated cut-off is given here; in the data, active means inhibition above about 20% (passing the limit was not always enough); inactive means the rest.

SMILES	Cathepsin G inh	WNV protease inh	FXIa mix inh	MMP-13 inhibitor	C1s inh	FXIIa mix inh
CCn1c(O)c(C=NCCN2CCOCC2)sc1=S	.	-4.55	.	.	.	.
Cc1cc(Oc2ccccc2)nc(OCC#N)n1	.	.	.	.	.	38.1
O=C(c1ccc(Br)o1)N(Cc1ccccc1)c1ccccn1	.	.	.	/	.	.
Cc1cccn2c(=O)c(C=NCc3ccco3)c(Nc3ccc(Cl)cc3)nc12	.	-3.27	.	.	.	.
O=C(/N=C1\NC(=O)C(F)(C(F)(F)F)S1)NC1CCCCC1 (configuration not stated)	.	.	24.2	.	.	.
CCOC(=O)c1c(-c2ccc(C)o2)csc1NC(=O)CN1CCN(CC)CC1	.	.	.	.	59.1	.
O=S(=O)(/C=C/c1ccccc1)Nc1ccc2c(c1)OCO2	/	.	/	.	/	/
Nc1nc(NC(=O)c2cccs2)nn1-c1ccccc1	.	.	.	.	.	.
COc1ccc(-c2nc3c(=O)n(C)c(=O)[nH]c3n2CCc2ccccc2)cc1	.	-3.48	.	.	.	.
CCN1C(=O)c2ccc(-c3nc4ccccc4c(=O)o3)cc2C1=O	38.8	.	.	.	.	.
CCOc1cc2c(cc1OCC)C(c1cc(OC)c(O)c(OC)c1)NCC2 (configuration not stated)	.	.	.	.	.	23.8
O=C(CC1Nc2ccccc2NC1=O)NC1CCCCC1 (configuration not stated)	.	.	.	.	.	.
Cc1ccccc1CS(=O)(=O)c1nnc([C@H](CC(C)C)NC(=O)OC(C)(C)C)o1	20.5	.	.	.	.	.
C=CCn1c(SC(C)C(=O)NC2(C#N)CCCCC2)nnc1-c1ccc(OC)cc1 (configuration not stated)	.	.	22.1	.	.	.
CCCCNC(=O)c1nc2ncc(Br)cn2n1	.	.	25.3	.	.	.
Cc1cc(C)n(C(=O)c2ccc(S(=O)(=O)NCC3CCCO3)cc2)n1 (configuration not stated)	.	.	.	.	.	.
CCN(Cc1ccccc1)C(=O)CCCOc1ccccc1	.	.	.	.	.	.
O=S(=O)(Nc1ccc2nc(-c3ccc(Br)o3)[nH]c2c1)c1ccccc1	.	.	.	.	.	27.9
CC(C)CCN1CC(C(=O)NCc2ccc(F)cc2)CC1=O (configuration not stated)	.	-4.04	.	.	.	.
COc1ccc2c(c1)CCc1c(C(=O)NCc3cccnc3)noc1-2	87.2	.	.	.	.	.
O=C(NCCCn1ccnc1)c1noc2c1CCCC2	.	.	.	.	.	.
CC[C@@H](C)[C@H](NC(=O)OC(C)(C)C)c1nnc(S(=O)(=O)Cc2cc(C)ccc2C)o1	26.8	.	.	.	.	.
COc1ccccc1N1CCN(C(=O)c2sc3nc(-c4ccc(F)cc4)cn3c2C)CC1	.	.	.	.	.	.
O=c1c2ccccc2c(C=NCCO)c(O)n1-c1ccccc1	.	.	.	15.1	.	.
Cc1cc(Oc2ccccc2)nc(N)n1	.	.	.	.	.	.
SMILES	Cathepsin G inh	WNV protease inh	FXIa mix inh	MMP-13 inhibitor	C1s inh	FXIIa mix inh
O=C(OC1CCCCC1)c1ccc2c(c1)C1C=CCC1C(C(=O)O)N2 (configuration not stated)	.	-5.58	.	.	.	.
Cc1c(Cl)cccc1NC(=O)CSc1nnc(CCNC(=O)OC(C)(C)C)o1	.	.	.	.	.	.
CCN(Cc1ccccc1)C(=O)c1ccccc1C	.	-3.46	.	.	.	.
CCOC(=O)C1=C(C)Nc2nnnn2C1c1ccc(OC)c(Br)c1 (configuration not stated)	.	.	.	.	.	.
CC(C)=CCSc1nnc([C@@H](NC(=O)OC(C)(C)C)C(C)C)o1	.	.	.	.	.	.
O=C(CCCOc1ccccc1)Nc1ccc2c(c1)OCCO2	.	.	.	.	.	.
Cc1ccc(C(=O)CSc2nnc(COc3cc(C)cc(C)c3)o2)cc1	.	.	.	.	.	.
Cc1cc(C)nc(Sc2c(C)n[nH]c2C)n1	.	.	.	.	.	.
OCCNCCCCCOc1ccc(F)cc1	.	.	.	.	.	.
CC1(C)CC(=O)C(C=NCCCN2CCOCC2)=C(O)C1	.	.	.	.	.	.
Nc1nncn1C(=O)c1cccs1	22.4	.	.	.	.	.
CC(C)(C)OC(=O)N[C@@H](Cc1ccccc1)c1nnc(S(=O)(=O)Cc2cccc(F)c2)o1	62.9	.	.	.	.	.
CCOc1cc2c(cc1OCC)C(c1ccc(O)c(OC)c1)NCC2 (configuration not stated)	.	.	.	.	.	.
CC(C)(C)NCCCCOc1ccc(F)cc1	.	.	.	.	.	26.2
O=C(O)C1Nc2c(O)cccc2C2C=CCC12 (configuration not stated)	.	.	.	.	.	.
O=S(=O)(Nc1ccc2nc(C(F)(F)F)[nH]c2c1)c1ccccc1	.	.	.	.	.	.
O=C(NCCCn1ccnc1)c1noc2c1CCc1ccccc1-2	95.0	.	.	.	.	.
Cc1cc(NC(=O)c2noc3c2CCc2ccccc2-3)no1	95.5	.	42.4	.	.	.
Cc1nnc(SCC(=O)NCCc2ccccc2)[nH]c1=O	.	.	.	.	.	.
Cc1ccccc1Cn1nc(C)c(NC(=O)c2noc3c2CCc2ccccc2-3)c1C	72.0	.	.	.	.	.
CC(C)[C@H](NC(=O)OC(C)(C)C)c1nnc(S(=O)(=O)Cc2c(F)cccc2Cl)o1	37.7	.	.	.	.	.
Cn1c(=O)c2c(nc(CN3CCN(C(=O)c4ccco4)CC3)n2CCCc2ccccc2)n(C)c1=O	.	.	.	16.6	.	.
CCN1C(=O)c2c(C)nc3ccccc3c2C1=O	.	.	.	.	.	.
O=C(COC(=O)c1ccccc1)NCc1ccco1	.	.	.	.	.	34.6
CCOc1cc(NC(=O)c2cnccn2)c(OCC)cc1NC(=O)c1ccc(OC)cc1	.	.	.	.	.	.
SMILES	Cathepsin G inh	WNV protease inh	FXIa mix inh	MMP-13 inhibitor	C1s inh	FXIIa mix inh
O=S(=O)(c1ccc(F)cc1)N(CCO)CC(O)Cn1c2ccccc2c2ccccc21 (configuration not stated)	.	-4.11	.	.	.	.
Cc1c(NC(=O)c2noc3c2CCc2ccccc2-3)c(=O)n(-c2ccccc2)n1C	.	.	.	.	.	.
CCN(CC)CC(O)Cn1c2ccccc2c2ccccc21 (configuration not stated)	.	.	.	.	.	.
CCCCNC(=O)CN1C(=O)C(CC)Oc2ccc(Cl)cc21 (configuration not stated)	.	.	.	.	.	20.5
Cc1[nH]c(=O)[nH]c(=O)c1CSc1nnc([C@@H](NC(=O)OC(C)(C)C)C(C)C)o1	.	.	.	.	.	.
CCOC(=O)c1ccc2c(c1)nc(SCc1cn3ccsc3n1)n2CC	.	.	.	.	.	.
CN(C)S(=O)(=O)c1cccc(COC(=O)C2=COCCO2)c1	.	.	.	.	.	20.9
